Our source for the growth values is PubChem BioAssay (NCI).

Compounds without any hit were thinned out: in the full panel of roughly 83,000, 20% have a hit.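 Plates (96-well) were seeded with cells, treated with compound at one concentration, and incubated for 48 hours before percent growth was determined.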 Unmarked numbers belong to inactive results. Activity calls are given as the source filed them. How the source made its calls: active means growth percent below 10; inactive means the rest.

Test systems include HCT-15 colon; HT29 colon; SNB-75 CNS; SNB-19 CNS; U251 CNS; PC-3 prostate; SK-MEL-5 melanoma; UACC-62 melanoma; LOX IMVI melanoma; SK-MEL-28 melanoma; SK-MEL-2 melanoma; EKVX NSCLC; SN12C renal; UO-31 renal; TK-10 renal; ACHN renal; CAKI-1 renal; A498 renal; CCRF-CEM leukemia; MOLT-4 leukemia.
Holding throughout (assay): NCI-60 one-dose screen, 48 h (100 = growth as untreated, 0 = no growth, -100 = all killed)
Holding throughout (conditions): 10 µM unless noted

As to `Cn1cc(-c2cc(N)n3nc(-c4cn(C)c5ccccc45)cc3n2)c2ccccc21`, the growth in the assay with HCT-15 colon was 32%; with HT29 colon, 50.6%; in the assay on SNB-75 CNS, 112%; in the assay on SNB-19 CNS it was 112%; in the assay with U251 CNS, 72.4%; in the assay with PC-3 prostate, 88.8%. In addition, the growth with SK-MEL-5 melanoma was 92.7%; in the assay on UACC-62 melanoma, 92.9%; in the assay on LOX IMVI melanoma it was 65.1%; in the assay on SK-MEL-28 melanoma, 95.1%; in the assay on SK-MEL-2 melanoma, 119%; in the assay on EKVX NSCLC it was 96%. In addition, the growth was 88.6% in the assay on SN12C renal; 85.9% in the assay on UO-31 renal; 99.3% in the assay with TK-10 renal; 94.8% in the assay with ACHN renal; 94.6% in the assay on CAKI-1 renal; 77.8% with A498 renal. Besides, the values for the growth in the assay on CCRF-CEM leukemia and in the assay on MOLT-4 leukemia were 24.9% and 49.8%, respectively.

For the molecule `O=c1[nH]c2ccccc2cc1CSc1ccccc1Nc1nccc(-c2ccc(Cl)cc2)n1`, the growth in the assay on HCT-15 colon is 101%; in the assay on HT29 colon it was 109%; in the assay with SNB-75 CNS, 71.7%; in the assay on SNB-19 CNS it was 98.8%; in the assay on U251 CNS, 104%; in the assay on PC-3 prostate, 87.9%. In addition, the growth in the assay with SK-MEL-5 melanoma was 96.6%; in the assay with UACC-62 melanoma it was 77.1%; in the assay on LOX IMVI melanoma, 96.3%; in the assay with SK-MEL-28 melanoma, 107%; in the assay on SK-MEL-2 melanoma, 113%; with EKVX NSCLC, 88.6%. The growth with SN12C renal is 94.9%; in the assay with UO-31 renal, 83.3%; with TK-10 renal it was 115%; with ACHN renal, 81.5%; in the assay with CAKI-1 renal, 80.6%; in the assay on A498 renal, 85.5%. Further, the figures for the growth in the assay on CCRF-CEM leukemia and in the assay on MOLT-4 leukemia were 101% and 100%, respectively.

In the case of `C[C@@H](Nc1ncnc2ccc(-c3cnc(Cl)c(NS(C)(=O)=O)c3)cc12)c1ccccc1`, the growth is 66% in the assay with HCT-15 colon; 64.6% with HT29 colon; -14.7% (active) with SNB-75 CNS; 64% with SNB-19 CNS; 67.9% in the assay with U251 CNS; 41.5% with PC-3 prostate. For the same molecule, the growth is 66.3% in the assay on SK-MEL-5 melanoma; 35.6% with UACC-62 melanoma; 40.2% with LOX IMVI melanoma; 50.4% with SK-MEL-28 melanoma; 53.7% with SK-MEL-2 melanoma; 19.8% in the assay on EKVX NSCLC. In addition, the growth was 30.1% in the assay with SN12C renal; 26.9% in the assay with UO-31 renal; 3.2% (active) in the assay with TK-10 renal; 43.1% in the assay with ACHN renal; 10.1% with CAKI-1 renal; -22.2% (active) in the assay on A498 renal. Further, the growth was 42.6% with CCRF-CEM leukemia and 20.8% in the assay with MOLT-4 leukemia.

For `Cn1cc(CNc2nc3ccc(OC/C(=C/F)CN)cc3o2)ccc1=O`, the growth with HCT-15 colon is 103%; in the assay with HT29 colon it was 111%; in the assay on SNB-75 CNS it was 110%; with SNB-19 CNS, 98%; in the assay on U251 CNS, 106%; in the assay with PC-3 prostate, 107%. In addition, the growth in the assay with SK-MEL-5 melanoma was 104%; with UACC-62 melanoma it was 95.1%; in the assay with LOX IMVI melanoma, 98.2%; with SK-MEL-28 melanoma it was 99.4%; in the assay on SK-MEL-2 melanoma, 114%; in the assay on EKVX NSCLC, 98.4%. Moreover, the growth in the assay on SN12C renal was 99.8%; in the assay on UO-31 renal, 93.1%; in the assay on TK-10 renal, 107%; in the assay with ACHN renal it was 105%; in the assay on CAKI-1 renal, 91%; with A498 renal it was 102%. The growth is 107% in the assay with CCRF-CEM leukemia and 104% in the assay on MOLT-4 leukemia.

As to `C#CCn1cccc1CNc1ccc(OC)cc1`, the growth with HCT-15 colon was -79.2% (active); with HT29 colon it was -50.4% (active); with SNB-75 CNS, -79.9% (active); in the assay with SNB-19 CNS, -90.1% (active); with U251 CNS, -74.6% (active); in the assay on PC-3 prostate, -93.3% (active). Further, the growth in the assay on SK-MEL-5 melanoma was -6.24% (active); with UACC-62 melanoma it was -91.7% (active); with LOX IMVI melanoma, -84.8% (active); with SK-MEL-28 melanoma, -48.9% (active); in the assay with SK-MEL-2 melanoma, -14.1% (active); in the assay with EKVX NSCLC it was -83% (active). Also, the growth was -84.3% (active) in the assay with SN12C renal; -95.4% (active) with UO-31 renal; -77.7% (active) with TK-10 renal; -95% (active) in the assay with ACHN renal; -87.6% (active) in the assay on CAKI-1 renal; 53.8% in the assay on A498 renal. The growth in the assay with CCRF-CEM leukemia was -43.6% (active); in the assay with MOLT-4 leukemia, -29.5% (active).

In the case of `COCCNc1ccc2ncc(C#Cc3cncc(C(=O)Nc4ccc(CN5CCN(C)CC5)c(C(F)(F)F)c4)c3)n2n1`, the growth in the assay on HCT-15 colon is -22.7% (active); in the assay on HT29 colon, -22.6% (active); with SNB-75 CNS it was -71.5% (active); in the assay with SNB-19 CNS, -12% (active); in the assay with U251 CNS, -38.2% (active); in the assay with PC-3 prostate it was -25.3% (active). The growth with SK-MEL-5 melanoma is -93.7% (active); in the assay with UACC-62 melanoma, -62.4% (active); in the assay with LOX IMVI melanoma it was -87.8% (active); in the assay on SK-MEL-28 melanoma, -22.9% (active); in the assay with SK-MEL-2 melanoma, -90.5% (active); in the assay with EKVX NSCLC it was -23.2% (active). Moreover, the growth was -6.14% (active) in the assay on SN12C renal; -40% (active) in the assay with UO-31 renal; -43.3% (active) in the assay on TK-10 renal; 1.57% (active) in the assay on ACHN renal; -40.3% (active) in the assay on CAKI-1 renal; -98% (active) with A498 renal. Moreover, the growth in the assay on CCRF-CEM leukemia was 11.2%; in the assay with MOLT-4 leukemia it was 5.84% (active).

Take `COc1ccc2c(c1)c(-c1cc(N)n3nc(-c4cn(C)c5ccc(OC)cc45)cc3n1)cn2C`: the growth in the assay on HCT-15 colon was 29.8%; in the assay on HT29 colon, 75.6%; with SNB-75 CNS, 98.2%; with SNB-19 CNS, 107%; with U251 CNS, -30.9% (active); in the assay with PC-3 prostate, 88.7%. Moreover, the growth was 102% in the assay on SK-MEL-5 melanoma; 100% with UACC-62 melanoma; 105% in the assay with LOX IMVI melanoma; 113% with SK-MEL-28 melanoma; 133% in the assay with SK-MEL-2 melanoma; 107% with EKVX NSCLC. The growth in the assay on SN12C renal was 92.4%; with UO-31 renal, 93.3%; in the assay on TK-10 renal, 121%; in the assay on ACHN renal, 103%; in the assay on CAKI-1 renal, 96.7%; in the assay on A498 renal, 88.8%. Also, the growth with CCRF-CEM leukemia is -8.54% (active); in the assay with MOLT-4 leukemia it was 56.1%.
